Assay results published in PubChem BioAssay AID1159580 (chemical genetic matrix, 2015).
In all, about 5,500 compounds went through this assay and about 2,000 (36%) were called active. Inconclusive results (about 18%) are left out. No stated cut-off is given here; in the data, active means normalized growth mostly below about 0.91 (no sharp cut-off); inconclusive means no clear call, values can overlap the other calls; inactive means mostly above about 0.92. Some of the results follow.

Assay: chemical genetic growth profiling, strain panel (AID 1159580);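 further: tested at 20 µM; growth read once vehicle control cultures reached saturation at 30 °C; 1 = growth at the plate median or of vehicle wells; lower values mean less growth of the strain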
Conditions: growth OD

Measured: normalized growth

Cc1cc(NC(=O)C2=C(O)c3ccccc3S(=O)(=O)N2C)no1
active: S. cerevisiae deletion strains, locus YKL068W, hits give low values 0.924 | S. cerevisiae deletion strains, locus YKL085W, strain MDH1 (second series), hits give low values 0.906 | S. cerevisiae deletion strains, locus YKL085W, strain MDH1, hits give low values 0.906
inactive: S. cerevisiae deletion strains, locus YJR066W, strain TOR1, hits give low values 0.893 | S. cerevisiae deletion strains, locus YKL009W, strain mrt4, hits give low values 0.928 | S. cerevisiae deletion strains, locus YKL160W, strain elf1, hits give low values 0.996 | S. cerevisiae deletion strains, locus YKL190W, strain CNB1, hits give low values 0.976 | S. cerevisiae deletion strains, locus YKR001C, strain vps1, hits give low values 0.973 | S. cerevisiae deletion strains, locus YKR026C, strain gcn3, hits give low values 0.956 | S. cerevisiae deletion strains, locus YKR091W, strain srl3, hits give low values 0.95 | S. cerevisiae deletion strains, locus YLL001W, strain dnm1, hits give low values 0.992 | S. cerevisiae deletion strains, locus YLL026W, hits give low values 0.968 | S. cerevisiae deletion strains, locus YLL041C, strain sdh2, hits give low values 0.96 | S. cerevisiae deletion strains, locus YLR027C, strain aat2, hits give low values 0.975 | S. cerevisiae deletion strains, locus YLR039C, strain RIC1, hits give low values 0.96 | S. cerevisiae deletion strains, locus YLR058C, strain SHM2, hits give low values 0.984 | S. cerevisiae deletion strains, locus YLR102C, strain apc9, hits give low values 0.95 | S. cerevisiae deletion strains, locus YLR113W, strain HOG1, hits give low values 0.929 | S. cerevisiae deletion strains, locus YLR221C, strain rsa3, hits give low values 0.968 | S. cerevisiae deletion strains, locus YLR258W, strain gsy2, hits give low values 0.971 | S. cerevisiae deletion strains, locus YLR262C, strain YPT6 (second series), hits give low values 0.999 | S. cerevisiae deletion strains, locus YLR262C, strain YPT6, hits give low values 0.977 | S. cerevisiae deletion strains, locus YLR268W, strain sec22, hits give low values 0.969 | S. cerevisiae deletion strains, locus YLR320W, strain mms22, hits give low values 0.955 | S. cerevisiae deletion strains, locus YLR330W, strain CHS5, hits give low values 0.962 | S. cerevisiae deletion strains, locus YLR342W, strain FKS1 (second series), hits give low values 1.01 | S. cerevisiae deletion strains, locus YLR342W, strain FKS1, hits give low values 0.975 | S. cerevisiae deletion strains, locus YLR357W, strain rsc2, hits give low values 0.994 | S. cerevisiae deletion strains, locus YLR370C, strain arc18, hits give low values 0.98 | S. cerevisiae deletion strains, locus YLR371W, strain rom2, hits give low values 0.967 | S. cerevisiae deletion strains, locus YLR384C, strain iki3, hits give low values 0.954 | S. cerevisiae deletion strains, locus YLR418C, strain cdc73, hits give low values 0.951 | S. cerevisiae deletion strains, locus YML016C, strain PPZ1, hits give low values 0.987 | S. cerevisiae deletion strains, locus YML032C, strain rad52, hits give low values 0.985 | S. cerevisiae deletion strains, locus YML120C, strain ndi1, hits give low values 0.947 | S. cerevisiae deletion strains, locus YML124C, strain tub3, hits give low values 0.954 | S. cerevisiae deletion strains, locus YMR058W, strain fet3, hits give low values 0.976 | S. cerevisiae deletion strains, locus YMR078C, strain ctf18, hits give low values 0.924 | S. cerevisiae deletion strains, locus YMR125W, strain sto1, hits give low values 0.955 | S. cerevisiae deletion strains, locus YMR129W, hits give low values 0.956 | S. cerevisiae deletion strains, locus YMR205C, strain PFK2, hits give low values 0.989 | S. cerevisiae deletion strains, locus YMR223W, strain ubp8, hits give low values 0.944 | S. cerevisiae deletion strains, locus YMR231W, strain pep5, hits give low values 0.967 | S. cerevisiae deletion strains, locus YMR307W, strain GAS1, hits give low values 0.961 | S. cerevisiae deletion strains, locus YNL067W, strain RPL9B, hits give low values 1.01 | S. cerevisiae deletion strains, locus YNL071W, strain lat1, hits give low values 0.976 | S. cerevisiae deletion strains, locus YNL183C, strain NPR1, hits give low values 0.879 | S. cerevisiae deletion strains, locus YNL209W, strain ssb2, hits give low values 0.96 | S. cerevisiae deletion strains, locus YNL233W, strain BNI4, hits give low values 1.04 | S. cerevisiae deletion strains, locus YNL248C, strain rpa49, hits give low values 0.973 | S. cerevisiae deletion strains, locus YNL250W, strain rad50, hits give low values 0.908 | S. cerevisiae deletion strains, locus YNL271C, strain bni1, hits give low values 0.923 | S. cerevisiae deletion strains, locus YNL298W, strain CLA4, hits give low values 0.923 | S. cerevisiae deletion strains, locus YNL307C, strain MCK1, hits give low values 0.947 | S. cerevisiae deletion strains, locus YNL322C, strain KRE1 (second series), hits give low values 0.953 | S. cerevisiae deletion strains, locus YNL322C, strain KRE1, hits give low values 0.978 | S. cerevisiae deletion strains, locus YNR049C, strain mso1, hits give low values 0.967 | S. cerevisiae deletion strains, locus YNR052C, strain pop2, hits give low values 0.955 | S. cerevisiae deletion strains, locus YOL006C, strain TOP1, hits give low values 1.03 | S. cerevisiae deletion strains, locus YOL012C, strain htz1 1.14 | S. cerevisiae deletion strains, locus YOL147C, strain pex11, hits give low values 0.942 | S. cerevisiae deletion strains, locus YOR001W, strain rrp6, hits give low values 0.997 | S. cerevisiae deletion strains, locus YOR061W, strain CKA2, hits give low values 0.992 | S. cerevisiae deletion strains, locus YOR069W, strain VPS5, hits give low values 0.972 | S. cerevisiae deletion strains, locus YOR070C, strain gyp1, hits give low values 0.971 | S. cerevisiae deletion strains, locus YOR080W, strain dia2, hits give low values 0.974 | S. cerevisiae deletion strains, locus YOR083W, strain WHI5, hits give low values 0.964 | S. cerevisiae deletion strains, locus YOR106W, strain vam3, hits give low values 0.996 | S. cerevisiae deletion strains, locus YOR136W, strain idh2, hits give low values 0.978 | S. cerevisiae deletion strains, locus YOR144C, strain elg1, hits give low values 0.956 | S. cerevisiae deletion strains, locus YOR184W, strain ser1, hits give low values 0.945 | S. cerevisiae deletion strains, locus YOR231W, strain MKK1, hits give low values 0.993 | S. cerevisiae deletion strains, locus YOR265W, strain rbl2, hits give low values 0.966 | S. cerevisiae deletion strains, locus YOR270C, strain vph1, hits give low values 0.969 | S. cerevisiae deletion strains, locus YOR290C, strain snf2, hits give low values 0.977 | S. cerevisiae deletion strains, locus YOR316C, strain cot1, hits give low values 0.94 | S. cerevisiae deletion strains, locus YPL051W, strain arl3, hits give low values 0.989 | S. cerevisiae deletion strains, locus YPL078C, strain atp4, hits give low values 0.981 | S. cerevisiae deletion strains, locus YPL106C, strain sse1, hits give low values 0.954 | S. cerevisiae deletion strains, locus YPL240C, strain hsp82, hits give low values 0.973 | S. cerevisiae deletion strains, locus YPL256C, strain CLN2, hits give low values 0.905 | S. cerevisiae deletion strains, locus YPR119W, strain clb2, hits give low values 0.945 | S. cerevisiae deletion strains, locus YPR141C, strain kar3, hits give low values 0.919 | S. cerevisiae deletion strains, locus YPR163C, strain tif3, hits give low values 0.931 | S. cerevisiae deletion strains, locus YPR167C, strain met16, hits give low values 0.943 | S. cerevisiae deletion strains, strain wtn01, hits give low values 0.961 | S. cerevisiae strains, strain wild type, hits give low values 0.983
